Laboratory results: PubChem BioAssay
The source made the active and inactive calls. How the calls were made is not given here.

The compounds below were run on Aerobactin synthetase IucA (Klebsiella pneumoniae, hypervirulent) (assay: IucA enzyme inhibition, biochemical, LOPAC library, absorbance readout (AID 1346212;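 further: 100% = no compound wells and 0% = no enzyme wells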)). Conditions: IucA enzyme assay, absorbance (OD) readout; active compounds read low;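 tested at 8 µM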.
`CC(N)=NCc1cccc(CN)c1` was tested, and the remaining activity was 103% (inactive). With `CN1[C@@H]2CC[C@H]1CC(OC(=O)[C@H](CO)c1ccccc1)C2` (stereo not given in full) the remaining activity was 107% (inactive). With `CC(C)(C)c1onc(OCP(=O)(O)O)c1CC(N)C(=O)O` (stereo not given) the remaining activity was 112% (inactive). With `NCCCC(N)(C(=O)O)C(F)F` (stereo not given) the remaining activity was 121% (inactive). `CC(=O)N[C@H](C(=O)O)C(C)(C)SN=O` was tested, and the remaining activity was 117% (inactive). With `NC(=O)CNCCC(c1ccccc1)c1ccccc1` the remaining activity was 118% (inactive). With `COc1ccccc1N1CCN(CCN(C(=O)C2CCCCC2)c2ccccn2)CC1` the remaining activity was 119% (inactive). In the case of `CCN(CC)CC#CCOC(=O)C(O)(c1ccccc1)C1CCCCC1` (stereo not given), the remaining activity is reported as 118% (inactive). `C=CC[C@H](N)C(=O)O` was tested, and the remaining activity was 95.7% (inactive). In the case of `N=C(N)SCCc1cccc(CCSC(=N)N)c1`, the remaining activity is reported as 110% (inactive). In the case of `NC(=O)c1ncn([C@@H]2O[C@H](CO)[C@@H](O)[C@H]2O)c1O`, the remaining activity is reported as 122% (inactive). With `C[N+](C)(C)CCCCCNCC12CC3CC(CC(C3)C1)C2` the remaining activity was 120% (inactive). With `Cc1[nH]c(=O)c(C#N)cc1-c1ccc2nccn2c1` the remaining activity was 112% (inactive). With `CC(C)C(=O)c1c(C(C)C)nn2ccccc12` the remaining activity was 125% (inactive). With `CC[C@H](NC(=O)c1c(C)c(-c2ccccc2)nc2ccccc12)c1ccccc1` the remaining activity was 114% (inactive). In the case of `CC(C)(C=O)Cc1cc(C(C)(C)C)c(O)c(C(C)(C)C)c1`, the remaining activity is reported as 115% (inactive). With `O=c1cc(O)cc(/C=C/c2ccc(O)c(O)c2)o1` the remaining activity was 93.8% (inactive). With `N=C(N)N1CCc2ccccc2C1` the remaining activity was 106% (inactive). `c1cnc(N2CCN(Cc3ccc4c(c3)OCO4)CC2)nc1` was tested, and the remaining activity was 102% (inactive). In the case of `CC(=O)O[C@H]1C[C@@]2(C)[C@@H](C[C@@H](O)[C@H]3[C@@]4(C)CC[C@@H](O)[C@@H](C)[C@@H]4CC[C@@]32C)/C1=C(\CCC=C(C)C)C(=O)O`, the remaining activity is reported as 96.1% (inactive). With `CC[C@@H]1Cc2cc(O)ccc2C2=C1c1ccc(O)cc1C[C@H]2CC` the remaining activity was 89.7% (inactive). For `CC(C)NC[C@H](O)COc1ccc(CC(N)=O)cc1`, the remaining activity was 115% (inactive). In the case of `CCCCS(=N)(=O)CC[C@H](N)C(=O)O` (stereo not given in full), the remaining activity is reported as 92.2% (inactive). With `O=C[C@H](Cl)[C@@H](O)[C@H](O)[C@H](O)CO` the remaining activity was 101% (inactive). With `C=C[C@@]1(C)CC(=O)[C@]2(O)[C@@]3(C)[C@@H](O)CCC(C)(C)[C@@H]3[C@H](O)[C@H](OC(C)=O)[C@@]2(C)O1` the remaining activity was 107% (inactive). With `NC(=O)c1cc[n+](CC2=C(C(=O)O)N3C(=O)[C@@H](NC(=O)[C@@H](c4ccccc4)S(=O)(=O)[O-])[C@H]3SC2)cc1` the remaining activity was 107% (inactive). With `CC(C)NC[C@H](O)COc1cccc2[nH]ccc12` the remaining activity was 116% (inactive). For `CC(C)NC[C@@H](O)COc1ccc(CC(N)=O)cc1`, the remaining activity was 117% (inactive). For `CC[n+]1c(/C=C/C=C2/N(C)c3ccccc3C2(C)C)sc2ccccc21`, the remaining activity was 93.2% (inactive). With `Cc1ccc(S(=O)(=O)N[C@@H](Cc2ccccc2)C(=O)CCl)cc1` the remaining activity was 107% (inactive). For `CC(=O)OCC(=O)[C@@]1(O)CC[C@H]2[C@@H]3CCC4=CC(=O)CC[C@]4(C)[C@H]3C(=O)C[C@@]21C`, the remaining activity was 102% (inactive). In the case of `CC(C)NCC(O)COc1ccc(COCCOC(C)C)cc1` (stereo not given), the remaining activity is reported as 91.4% (inactive). With `CC(C)(C)[C@]1(O)CCN2C[C@H]3c4ccccc4CCc4cccc(c43)[C@@H]2C1` the remaining activity was 105% (inactive). With `Nc1ncnc2c1c(-c1ccc(Oc3ccccc3)cc1)cn2C1CCCC1` the remaining activity was 122% (inactive). With `COc1ccccc1N1CCN(CCN2C(=O)CC3(CCCC3)CC2=O)CC1` the remaining activity was 117% (inactive). For `COc1cccc(OC)c1OCCNCC1CSc2ccccc2O1` (stereo not given), the remaining activity was 114% (inactive). `OC[C@H]1O[C@@H](n2cnc3c(NCCc4ccccc4)ncnc32)[C@H](O)[C@@H]1O` was tested, and the remaining activity was 92.7% (inactive). For `Nc1nnc(-c2cccc(Cl)c2Cl)c(N)n1`, the remaining activity was 114% (inactive). `Fc1ccc(C(OCCCc2cnc[nH]2)c2ccc(F)cc2)cc1` was tested, and the remaining activity was 111% (inactive). For `NC(N)=NCCC[C@H](N)C(=O)O`, the remaining activity was 111% (inactive).
